# Over roughly 110,000 compounds, “z-score” has its median near -0.1; the highest 2% begin near 2. The sample as a whole holds a higher share of the highest values than the screen did. Active and inactive are the calls of the source.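 Rule for the calls: active = z-score in the third read window above 3 or below -3; inactive = the rest.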
# Biological target: Metabotropic glutamate receptor 8 (Rattus norvegicus) (UniProt P70579)
# Assay: mGluR8 Gi/Go-coupled signaling modulation – cell-based, rat, thallium flux, HTS, primary screen (AID 488969)
# Details: HEK293 rat mGluR8, GIRK (G protein-gated inwardly rectifying potassium channel) thallium flux, FluoZin2; at 10 µM; stronger effect = higher value; submaximal glutamate (EC20) added with thallium
# Metabotropic glutamate receptor 8 (Rattus norvegicus), sequence (P70579 whole entry, looked up): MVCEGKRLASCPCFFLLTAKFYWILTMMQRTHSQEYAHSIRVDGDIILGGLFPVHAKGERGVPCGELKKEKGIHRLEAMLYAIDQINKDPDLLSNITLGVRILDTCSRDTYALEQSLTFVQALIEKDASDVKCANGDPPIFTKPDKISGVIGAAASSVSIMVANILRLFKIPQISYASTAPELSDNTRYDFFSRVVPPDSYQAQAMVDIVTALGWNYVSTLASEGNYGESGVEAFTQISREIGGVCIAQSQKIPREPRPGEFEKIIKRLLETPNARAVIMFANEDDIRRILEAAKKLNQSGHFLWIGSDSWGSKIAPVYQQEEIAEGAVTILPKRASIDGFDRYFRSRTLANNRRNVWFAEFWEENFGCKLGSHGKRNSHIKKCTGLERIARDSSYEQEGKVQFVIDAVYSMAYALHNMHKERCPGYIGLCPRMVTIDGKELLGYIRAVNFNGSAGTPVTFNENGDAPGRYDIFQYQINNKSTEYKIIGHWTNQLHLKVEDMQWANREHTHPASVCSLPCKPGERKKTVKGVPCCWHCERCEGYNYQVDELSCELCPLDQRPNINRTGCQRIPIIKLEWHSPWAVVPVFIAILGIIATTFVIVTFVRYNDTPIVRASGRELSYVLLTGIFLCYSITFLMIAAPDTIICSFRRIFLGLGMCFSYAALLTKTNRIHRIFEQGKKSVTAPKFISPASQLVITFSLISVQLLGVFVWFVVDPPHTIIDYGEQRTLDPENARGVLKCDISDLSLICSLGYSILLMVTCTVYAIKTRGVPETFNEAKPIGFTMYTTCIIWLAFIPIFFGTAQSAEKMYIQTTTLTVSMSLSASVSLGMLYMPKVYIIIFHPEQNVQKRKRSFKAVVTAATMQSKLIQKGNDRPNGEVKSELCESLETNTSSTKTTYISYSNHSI
row,Compound,z-score
1,CCc1ccc(OCC(=O)N/N=C/c2cc([N+](=O)[O-])ccc2N2CCOCC2)cc1,0.198
2,COC(=O)N/N=C/c1ccc(OCCSc2ccc(Cl)cc2)c(OC)c1,0.427
3,O=C(Nc1nncs1)C1COc2ccccc2O1 (stereo not drawn),0.542
4,CC1=C(C)CC(C(=O)Nc2cccc(Cl)c2)C(C(=O)O)C1 (stereo not drawn),-0.289
5,Nc1c(S(=O)(=O)c2cccs2)c2nc3ccccc3nc2n1Cc1ccc2c(c1)OCO2,-0.174
6,C=CCSc1nnc(NC(=O)c2cccc(S(=O)(=O)N(C)c3ccccc3)c2)s1,0.542
7,CCCCNC(=S)NCCN1CCCCC1,0.407
8,CCN1C(=O)CC(N2CCC(Nc3ccc(OC)cc3)CC2)C1=O (stereo not drawn),0.0918
9,Cc1cc(Cl)ccc1OCCCC(=O)NCC1CCCO1 (stereo not drawn),-0.79
10,Cc1cccc(C(=O)N2c3ccccc3C(=O)OC2c2ccc3c(c2)OCO3)c1 (stereo not drawn),-0.842
11,COC(=O)CCC(=O)Nc1cccc(Cl)c1,-0.0969
12,Cn1c(NC(=O)CCc2ccccc2)cc(=O)n(C)c1=O,-0.492
13,Cc1nnc(SCC(=O)NCc2ccco2)n1-c1ccccc1,-0.0052
14,O=C(Cn1c(CC(=O)N2CCOCC2)nc2ccccc21)Nc1ccc2c(c1)OC(F)(F)O2,1.15
15,N=c1ncn(CC(O)CO)c2nc(N3CCOCC3)[nH]c12 (stereo not drawn),-0.0516
16,CN(C(=S)NC(=O)c1ccccc1Br)C1CCCCC1,3.51 (active)
17,COc1cc(/C=C(\C#N)C(N)=O)ccc1OS(=O)(=O)c1ccc(C)cc1,-0.309
18,CN(C)C(=S)Nn1c(-c2ccccc2)nc2ccccc2c1=O,-0.411
19,O=C(c1cnn2c(C(F)(F)F)cc(-c3ccccc3)nc12)N1CCCc2ccccc21,-0.322
20,Clc1ccc(-c2nnc(NC3=NCCCCC3)o2)cc1,0.0658

row,Compound,z-score
1,Cn1cc(C(=O)Nc2cccc(F)c2)cn1,0.0603
2,O=C(NCCc1ccc(Cl)cc1)Nc1cccc(Cl)c1,0.529
3,Cc1ccc2cc(CN(CCN3CCCC3)C(=O)Nc3ccccc3)c(=O)[nH]c2c1C,-0.236
4,CN1CCN(S(=O)(=O)c2cccc(S(=O)(=O)c3ccc(Cl)c(Cl)c3)c2)CC1,1.26
5,COc1ccc(N2C(=O)/C(=C/c3cccnc3)NC2=S)cc1,-0.439
6,Cc1cc([N+](=O)[O-])ccc1NC(=S)NC(=O)Cc1ccccc1,6.82 (active)
7,CCN=c1scc(-c2ccco2)n1/N=C/c1ccc(O)cc1,6.24 (active)
8,CN(CCO)c1ccc([N+](=O)[O-])cc1C(=O)O,0.404
9,Cn1c(SCC(=O)c2cc3ccccc3o2)nnc1-c1ccccc1,4.93 (active)
10,CS(=O)(=O)N1CCN(C/C=C/c2ccccc2)CC1,-0.0638
11,CCOC(=O)c1c(NC(=O)C2=C(C)NC(=S)NC2c2ccc(F)cc2F)sc(C)c1C (stereo not drawn),0.556
12,CCC(=O)Nc1cccc(NC(=S)NC(=O)c2cccc(C)c2)c1,0.23
13,CCOc1ccc2nc(/N=C/c3c(C)[nH]n(-c4ccccc4)c3=O)sc2c1,13.8 (active)
14,Cc1nc(-c2ccccc2)sc1C(=O)CSc1ccc(Br)cc1,-0.108
15,COc1ccc(C(=O)N/N=C/c2cccc3cccnc23)cc1,-0.417
16,CC(=O)O/N=C(/C)c1ncc(C(F)(F)F)cc1N1CCOCC1,-0.337
17,Cc1cc(C(=O)NCCCC(=O)O)c(C)o1,-0.154
18,CCN(CC)S(=O)(=O)c1cccc(-c2nnc(C(=O)c3ccc(C(F)(F)F)cc3)o2)c1,-0.091
19,C=CCNC(=S)Nc1ccc(F)cc1F,-0.172
20,CCC(C)c1c(O)nc(SCC(=O)N2CCOCC2)[nH]c1=O (stereo not drawn),2.93

row,Compound,z-score
1,Fc1ccc(Cn2nnnc2CN2CCN(C3CCCCC3)CC2)cc1,0.354
2,CCSc1ncnc2sc(C)c(C)c12,-0.112
3,CC1CCN(c2ccc(C(=O)Nc3ccc4c(c3)OCO4)cc2[N+](=O)[O-])CC1,-0.237
4,COC(=O)C1CCCN1S(=O)(=O)c1ccc2ccccc2c1 (stereo not drawn),2.41
5,O=C(CN1CCCC1)Nc1ccc(Oc2ccc(NC(=O)CN3CCCC3)cc2)cc1,2.7
6,COc1ccccc1C(=O)NCC(=O)N/N=C/c1cc(Br)ccc1OC(=O)/C=C\c1ccco1,-0.122
7,Cc1ccc2cc(CN(CCN3CCCC3)C(=O)Nc3ccc(F)cc3)c(=O)[nH]c2c1C,2.05
8,CN(C)CCNC(=O)c1cc2c(=O)n(C)c3ccccc3c2n1C,0.703
9,CC(=O)Nc1nc(-c2ccccc2)c(-c2ccccc2)o1,-0.185
10,O=C(/C=C/c1cccc2ccccc12)NCCC1=CCCCC1,-0.101
11,N#Cc1ccc(C(=O)Nc2cc(S(=O)(=O)Nc3ccc(Cl)cc3)ccc2N2CCCCC2)cc1,-0.309
12,O=c1c2ccccc2[nH]c(=S)n1CCN1CCN(Cc2ccccc2)CC1,7.91 (active)
13,CCC(CC)c1nnc(NC(=O)c2ccc3ccccc3n2)s1,11.4 (active)
14,COc1ccc(CN2CCNC(=O)C2CC(=O)O)cc1OC (stereo not drawn),3.61 (active)
15,Cc1ccc(NC(=O)c2csnn2)c(C)c1,0.804
16,O=C(N/N=C/c1ccc2cccc(OCc3ccccc3)c2n1)c1ccc(Cl)cc1,0.327
17,O=C(CNc1ccccc1)N/N=C/c1ccc([N+](=O)[O-])o1,-0.389
18,O=CN1CCN(C(C(=O)NC2CCCC2)c2ccc(Cl)cc2)CC1 (stereo not drawn),0.0147

# Reference: PubChem BioAssay AID488969 (Vanderbilt High Throughput Screening Facility, 2010)
